# In the supplement of paper PMC11732987, “Enantioselective OTUD7B fragment discovery through chemoproteomics screening and high-throughput optimisation” (Communications Chemistry, 2025):
# Values without a mark were called inactive.
# Target: T1, VCPIP1 (UniProt Q96JH7)
# T1 sequence (whole entry): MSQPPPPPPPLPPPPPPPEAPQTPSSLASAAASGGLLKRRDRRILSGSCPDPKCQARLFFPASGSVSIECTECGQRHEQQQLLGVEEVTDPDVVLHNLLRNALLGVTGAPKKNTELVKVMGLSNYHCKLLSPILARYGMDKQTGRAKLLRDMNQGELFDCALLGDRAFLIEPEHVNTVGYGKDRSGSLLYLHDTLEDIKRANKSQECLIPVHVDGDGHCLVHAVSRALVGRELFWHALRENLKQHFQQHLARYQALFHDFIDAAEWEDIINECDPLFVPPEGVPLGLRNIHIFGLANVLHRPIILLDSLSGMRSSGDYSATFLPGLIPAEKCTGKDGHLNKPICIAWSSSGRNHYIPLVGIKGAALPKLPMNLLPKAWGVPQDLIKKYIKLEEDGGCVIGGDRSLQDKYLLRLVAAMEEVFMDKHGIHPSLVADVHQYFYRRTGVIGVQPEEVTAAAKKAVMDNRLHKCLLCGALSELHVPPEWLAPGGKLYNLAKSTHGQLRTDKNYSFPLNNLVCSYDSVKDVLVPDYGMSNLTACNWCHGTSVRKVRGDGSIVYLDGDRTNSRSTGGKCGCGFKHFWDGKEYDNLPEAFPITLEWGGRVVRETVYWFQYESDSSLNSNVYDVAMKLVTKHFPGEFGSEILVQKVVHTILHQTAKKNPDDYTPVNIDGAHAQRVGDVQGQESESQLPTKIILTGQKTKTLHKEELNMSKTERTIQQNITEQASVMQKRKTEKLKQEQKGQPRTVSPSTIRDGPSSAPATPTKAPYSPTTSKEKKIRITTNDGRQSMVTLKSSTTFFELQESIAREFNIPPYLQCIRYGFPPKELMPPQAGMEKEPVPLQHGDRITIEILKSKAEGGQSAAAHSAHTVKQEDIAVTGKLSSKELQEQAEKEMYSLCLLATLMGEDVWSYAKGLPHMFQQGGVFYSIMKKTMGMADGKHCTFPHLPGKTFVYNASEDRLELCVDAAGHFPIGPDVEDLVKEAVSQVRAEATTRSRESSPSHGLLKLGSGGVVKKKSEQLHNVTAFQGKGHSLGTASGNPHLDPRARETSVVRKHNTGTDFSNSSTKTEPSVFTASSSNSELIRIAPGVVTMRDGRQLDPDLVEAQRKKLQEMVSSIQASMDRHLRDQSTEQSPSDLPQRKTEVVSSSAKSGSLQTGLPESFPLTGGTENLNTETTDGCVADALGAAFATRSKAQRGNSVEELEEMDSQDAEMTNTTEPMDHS
# Experiment: log2 ratio of Biotin-Ahx-Ub-VS probe labelling (fragment/DMSO); higher = less target engagement (more negative = stronger competition), active = hit call of the paper (q ≤ 0.05, log2 ratio ≤ -1)
# Details: compound concentration: 200 uM; treatment time: 3 h
# Experimental: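 Competitive ABPP in HEK293T cell lysate. Lysates were treated with each chloroacetamide fragment at 200 µM for 3 h, then with Biotin-Ahx-Ub-VS (0.5 µM, 1 h), NeutrAvidin-enriched and analysed by diaPASEF LC-MS/MS. Protein LFQ was median-normalised; average log2 ratio is fragment/DMSO from an unpaired t-test (n=3 treated, n=44 DMSO). Hits: q ≤ 0.05, log2 ratio ≤ -1, unique peptides ≥ 2.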
row,SMILES,log2 ratio of Biotin-Ahx-Ub-VS probe labelling
1,O=C(CCl)Nc1nnc(CC(F)(F)F)o1,-0.723
2,O=C(CCl)N1CCOC(CCc2ccccc2)C1 (stereo not given),-2.79 (active)
3,N#Cc1cnn(-c2ccccc2)c1NC(=O)CCl,-2.18 (active)
4,CN(CCC(O)c1ccc(Br)cc1)C(=O)CCl (stereo not given),-2.63 (active)
5,O=C(CCl)N1CCOC(c2cccc(F)c2)C1 (stereo not given),-1.67 (active)
6,O=C(CCl)N1CCC(=C(F)CO)C1,-0.129
7,Cc1cccc2nc(CCNC(=O)CCl)cn12.Cl,-1.77 (active)
8,Cl.O=C(CCl)N1CCn2ncc(O)c2C1,-0.764
9,O=C(CCl)NC1CCCCNC1=O (stereo not given),-0.603
10,CC(O)CC1CCN(C(=O)CCl)CC1 (stereo not given),-0.106
11,Cc1n[nH]c2c1CN(C(=O)CCl)CC2,-1.02 (active)
12,O=C(CCl)N1CCOC2(CCC2)CC1,-0.287
13,O=C(CCl)N1c2ccccc2NC(=O)C12CCCC2,-0.744
14,O=C(CCl)N(C1=CCCCC1)C1CC1,-0.286
15,CS(=O)(=O)c1ccc(NC(=O)CCl)cc1,-1.23 (active)
16,O=C(CCl)NCC1(c2ccccc2)CC1,-2.43 (active)
17,Cc1nc(-c2cccc(NC(=O)CCl)c2)cs1,-1.87 (active)
18,O=C(CCl)Nc1cc(Cl)ccc1-n1cncn1,-1.26 (active)
19,COCC[C@@H](NC(=O)CCl)c1ccccc1,-0.654
20,O=C(CCl)NCc1ccc(Cl)cc1,-1.16 (active)

row,SMILES,log2 ratio of Biotin-Ahx-Ub-VS probe labelling
1,O=C(O)C1Cc2ccccc2CN1C(=O)CCl (stereo not given),-0.368
2,N#Cc1ccc(CNC(=O)CCl)cc1,-1.31 (active)
3,CS(=O)(=O)N1CCCN(C(=O)CCl)CC1,-0.326
4,CC(NC(=O)CCl)c1noc(Cc2ccccc2)n1 (stereo not given),-1.42 (active)
5,O=C(CCl)Nc1cccc2ncccc12,-0.848
6,Cl.Cn1ncc2c1CCCC2NC(=O)CCl (stereo not given),-1.7 (active)
7,O=C(CCl)N1CCC(C(=O)N2CCCCCC2)CC1,-0.246
8,O=C(CCl)NC1(c2ccc3c(c2)OCCO3)CCCC1,-0.7
9,CC(NC(=O)CCl)c1cnn(C2CC2)c1 (stereo not given),-1.15 (active)
10,O=C(CCl)N1CCC(OCc2ccccc2F)CC1,-2.86 (active)
11,O=C(CCl)N1CCC(c2noc3cc(F)ccc23)CC1,-2.98 (active)
12,O=C(CCl)N1CCC(O)(Cc2ccc(F)cc2)C1 (stereo not given),-2.24 (active)
13,Cc1nc(CN2CCCN(C(=O)CCl)CC2)no1.Cl,-0.1
14,Cc1c(NC(=O)CCl)c(=O)n(-c2ccccc2)n1C,-0.255
15,CN(C)C(=O)c1ccc(CNC(=O)CCl)cc1,-0.952
16,COCC1C=CCCN1C(=O)CCl (stereo not given),-0.426
17,Cc1ccccc1CN(C)C(=O)CCl,-1.46 (active)
18,O=C(CCl)Nc1cccc(C(=O)N2CCSCC2)c1,-2.83
19,Cc1ccc(CC(NC(=O)CCl)c2ccccn2)cc1.Cl (stereo not given),-1.64 (active)
20,O=C(CCl)Nc1ccc(F)cc1Cl,-1.05 (active)
